# Tests used:
# Test in all cases: DAPPL (digital affinity profiling via proximity ligation, sequencing); 10 mM Tris-HCl pH 7.5, 50 mM NaCl, 1 mM DTT, 4% glycerol, room temperature, 30 min; GST-TFs on glutathione beads, 16-mer random dsDNA library, 0.1% formaldehyde crosslink after washing; high values mean tight binding
# [1] = molecular target: T1, FLI1 (Homo sapiens, UniProt Q01543 1-452); conditions: protein: recombinant; tags: N-terminal GST; dsDNA, one strand shown
# T1 sequence: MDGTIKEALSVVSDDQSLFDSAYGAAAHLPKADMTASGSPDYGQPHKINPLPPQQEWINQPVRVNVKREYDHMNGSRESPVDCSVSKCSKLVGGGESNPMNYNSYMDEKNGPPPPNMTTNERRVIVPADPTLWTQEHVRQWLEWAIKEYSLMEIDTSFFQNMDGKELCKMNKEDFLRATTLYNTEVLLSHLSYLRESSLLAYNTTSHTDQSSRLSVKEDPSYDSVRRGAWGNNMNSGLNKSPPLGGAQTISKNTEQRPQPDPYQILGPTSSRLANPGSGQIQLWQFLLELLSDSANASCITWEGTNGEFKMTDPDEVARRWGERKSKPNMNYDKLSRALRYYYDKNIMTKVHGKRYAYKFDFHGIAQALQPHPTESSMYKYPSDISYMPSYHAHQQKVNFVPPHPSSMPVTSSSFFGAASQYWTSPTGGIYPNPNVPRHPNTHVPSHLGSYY
# Procedure, shortened: (§1)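 Beads coated with glutathione captured GST-fused human transcription factors that had been expressed in yeast, and the factors were then given DNA barcodes and pooled with a tag-only sample. The pools were incubated with 200 nmole of a random double-stranded 16-mer DNA library in Tris/NaCl/DTT/glycerol buffer for 30 min at room temperature, washed, crosslinked with 0.1% formaldehyde and proximity-ligated with BsaI/T4 ligase at 37 °C for 1 h. PCR amplification and Illumina NextSeq500 sequencing came last. Binding signal is each hexamer's read frequency for a factor divided by its frequency for the tag-only sample.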
# [2] = molecular target: T2, ELK1 (Homo sapiens, UniProt P19419 1-428); conditions: protein: recombinant; tags: N-terminal GST; dsDNA, one strand shown
# T2 sequence: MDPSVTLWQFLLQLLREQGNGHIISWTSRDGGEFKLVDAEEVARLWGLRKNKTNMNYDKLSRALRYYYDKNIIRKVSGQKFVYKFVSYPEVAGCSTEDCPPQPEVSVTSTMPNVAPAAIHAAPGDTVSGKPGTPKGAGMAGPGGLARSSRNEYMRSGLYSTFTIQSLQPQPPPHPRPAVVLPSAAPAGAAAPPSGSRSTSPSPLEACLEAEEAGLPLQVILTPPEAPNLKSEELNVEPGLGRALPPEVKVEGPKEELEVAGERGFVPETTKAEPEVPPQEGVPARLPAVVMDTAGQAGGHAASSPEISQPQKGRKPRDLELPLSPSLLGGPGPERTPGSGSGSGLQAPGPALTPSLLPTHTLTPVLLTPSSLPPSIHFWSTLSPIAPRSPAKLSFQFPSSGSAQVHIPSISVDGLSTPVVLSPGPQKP
# Procedure, shortened: as §1
# [3] = molecular target: T3, GABPA (Homo sapiens, UniProt Q06546 1-454); conditions: protein: recombinant; tags: N-terminal GST; dsDNA, one strand shown
# T3 sequence: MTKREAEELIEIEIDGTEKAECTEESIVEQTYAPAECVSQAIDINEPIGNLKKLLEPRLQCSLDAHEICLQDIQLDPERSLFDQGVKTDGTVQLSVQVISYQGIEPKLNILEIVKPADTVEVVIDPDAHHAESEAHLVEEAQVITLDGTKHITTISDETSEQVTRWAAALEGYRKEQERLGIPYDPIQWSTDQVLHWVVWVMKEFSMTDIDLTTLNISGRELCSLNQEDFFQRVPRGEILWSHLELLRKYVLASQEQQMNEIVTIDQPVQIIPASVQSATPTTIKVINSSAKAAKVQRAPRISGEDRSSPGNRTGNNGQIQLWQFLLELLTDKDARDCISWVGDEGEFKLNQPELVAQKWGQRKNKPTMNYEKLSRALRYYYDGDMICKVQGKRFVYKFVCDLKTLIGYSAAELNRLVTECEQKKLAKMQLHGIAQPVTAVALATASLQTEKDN
# Procedure, shortened: as §1
# [4] = molecular target: T4, ERG (Homo sapiens, UniProt P11308 1-479); conditions: protein: recombinant; tags: N-terminal GST; dsDNA, one strand shown
# T4 sequence: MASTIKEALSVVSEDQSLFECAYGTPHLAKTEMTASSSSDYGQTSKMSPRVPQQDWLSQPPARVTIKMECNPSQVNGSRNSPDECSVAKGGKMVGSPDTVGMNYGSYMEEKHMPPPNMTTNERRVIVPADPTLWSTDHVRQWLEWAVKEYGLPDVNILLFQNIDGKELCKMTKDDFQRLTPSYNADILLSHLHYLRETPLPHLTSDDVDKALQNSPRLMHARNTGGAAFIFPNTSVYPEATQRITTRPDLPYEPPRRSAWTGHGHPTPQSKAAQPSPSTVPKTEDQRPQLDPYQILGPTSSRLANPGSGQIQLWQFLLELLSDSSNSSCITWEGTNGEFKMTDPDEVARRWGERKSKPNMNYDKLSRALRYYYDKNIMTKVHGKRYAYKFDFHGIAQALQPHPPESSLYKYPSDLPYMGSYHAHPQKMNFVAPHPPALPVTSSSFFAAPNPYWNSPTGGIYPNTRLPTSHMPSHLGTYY
# Procedure, shortened: as §1
# [5] = molecular target: ELF1 (Homo sapiens, UniProt P32519 1-619); conditions: protein: recombinant; tags: N-terminal GST; dsDNA, one strand shown
# Procedure, shortened: as §1
# [6] = molecular target: T5, EHF (Homo sapiens, UniProt Q9NZC4 1-300); conditions: protein: recombinant; tags: N-terminal GST; dsDNA, one strand shown
# T5 sequence: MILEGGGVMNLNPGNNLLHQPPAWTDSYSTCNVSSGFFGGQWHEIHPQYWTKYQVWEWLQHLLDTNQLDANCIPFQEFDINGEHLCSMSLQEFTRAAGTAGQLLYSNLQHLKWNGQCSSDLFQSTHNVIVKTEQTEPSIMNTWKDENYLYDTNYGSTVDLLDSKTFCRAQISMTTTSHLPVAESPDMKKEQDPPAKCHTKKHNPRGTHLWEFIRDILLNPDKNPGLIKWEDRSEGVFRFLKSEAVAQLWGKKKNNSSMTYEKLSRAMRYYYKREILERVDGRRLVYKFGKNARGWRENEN
# Procedure, shortened: as §1
# [7] = molecular target: SPI1 (Homo sapiens, UniProt P17947 1-270); conditions: protein: recombinant; tags: N-terminal GST; dsDNA, one strand shown
# Procedure, shortened: as §1
# [8] = molecular target: SPIB (Homo sapiens, UniProt Q01892 1-262); conditions: protein: recombinant; tags: N-terminal GST; dsDNA, one strand shown
# Procedure, shortened: as §1
# [9] = molecular target: T6, ELK3 (Homo sapiens, UniProt P41970 1-407); conditions: protein: recombinant; tags: N-terminal GST; dsDNA, one strand shown
# T6 sequence: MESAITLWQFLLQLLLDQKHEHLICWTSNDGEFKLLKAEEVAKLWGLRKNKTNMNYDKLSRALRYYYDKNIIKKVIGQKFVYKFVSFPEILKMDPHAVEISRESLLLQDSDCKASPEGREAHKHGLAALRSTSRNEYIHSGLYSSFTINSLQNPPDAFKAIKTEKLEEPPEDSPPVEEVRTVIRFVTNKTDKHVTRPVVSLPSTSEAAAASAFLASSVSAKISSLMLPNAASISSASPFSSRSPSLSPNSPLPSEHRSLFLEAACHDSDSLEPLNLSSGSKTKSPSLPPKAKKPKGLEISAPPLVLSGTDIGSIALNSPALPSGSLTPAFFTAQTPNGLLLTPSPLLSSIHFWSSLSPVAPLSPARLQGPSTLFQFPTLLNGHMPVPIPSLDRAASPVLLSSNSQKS
# Procedure, shortened: as §1
# [10] = molecular target: T7, FEV (Homo sapiens, UniProt Q99581 1-238); conditions: protein: recombinant; tags: N-terminal GST; dsDNA, one strand shown
# T7 sequence: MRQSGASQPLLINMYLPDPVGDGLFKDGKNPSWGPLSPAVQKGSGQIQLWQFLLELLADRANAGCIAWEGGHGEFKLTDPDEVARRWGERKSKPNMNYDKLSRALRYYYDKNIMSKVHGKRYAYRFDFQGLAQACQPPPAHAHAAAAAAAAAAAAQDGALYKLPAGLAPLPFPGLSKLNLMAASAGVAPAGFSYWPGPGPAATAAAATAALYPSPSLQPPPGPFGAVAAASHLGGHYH
# Procedure, shortened: as §1
# [11] = molecular target: ETV5 (Homo sapiens, UniProt P41161 1-510); conditions: protein: recombinant; tags: N-terminal GST; dsDNA, one strand shown
# Procedure, shortened: as §1
# [12] = molecular target: HSF1 (Homo sapiens, UniProt Q00613 1-529); conditions: protein: recombinant; tags: N-terminal GST; chain copies: 3; dsDNA, one strand shown
# Procedure, shortened: as §1
# [13] = molecular target: T8, SPIC (Homo sapiens, UniProt Q8N5J4 1-248); conditions: protein: recombinant; tags: N-terminal GST; dsDNA, one strand shown
# T8 sequence: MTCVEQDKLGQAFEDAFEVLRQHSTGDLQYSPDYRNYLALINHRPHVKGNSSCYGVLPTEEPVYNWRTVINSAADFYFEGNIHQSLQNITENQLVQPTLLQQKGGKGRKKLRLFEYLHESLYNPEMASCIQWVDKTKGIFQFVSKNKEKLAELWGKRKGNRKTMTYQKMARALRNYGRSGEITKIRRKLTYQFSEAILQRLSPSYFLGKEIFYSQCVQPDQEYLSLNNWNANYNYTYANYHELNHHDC
# Procedure, shortened: as §1
# [14] = molecular target: ELF4 (Homo sapiens, UniProt Q99607 1-663); conditions: protein: recombinant; tags: N-terminal GST; dsDNA, one strand shown
# Procedure, shortened: as §1
# [15] = molecular target: T9, ELK4 (Homo sapiens, UniProt P28324-2 1-405); conditions: protein: recombinant; tags: N-terminal GST; dsDNA, one strand shown
# T9 sequence: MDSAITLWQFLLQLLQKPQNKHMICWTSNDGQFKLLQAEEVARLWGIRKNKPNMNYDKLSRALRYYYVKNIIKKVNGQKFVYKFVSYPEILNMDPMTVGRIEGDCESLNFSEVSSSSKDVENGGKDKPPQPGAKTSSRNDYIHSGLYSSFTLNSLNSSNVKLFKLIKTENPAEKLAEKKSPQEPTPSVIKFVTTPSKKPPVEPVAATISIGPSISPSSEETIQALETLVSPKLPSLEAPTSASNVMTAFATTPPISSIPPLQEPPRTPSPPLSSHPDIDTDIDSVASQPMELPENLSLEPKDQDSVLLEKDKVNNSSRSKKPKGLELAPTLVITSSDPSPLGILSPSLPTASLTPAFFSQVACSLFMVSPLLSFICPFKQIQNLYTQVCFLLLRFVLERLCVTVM
# Procedure, shortened: as §1
# [16] = molecular target: T10, ETV2 (Homo sapiens, UniProt O00321 1-342); conditions: protein: recombinant; tags: N-terminal GST; dsDNA, one strand shown
# T10 sequence: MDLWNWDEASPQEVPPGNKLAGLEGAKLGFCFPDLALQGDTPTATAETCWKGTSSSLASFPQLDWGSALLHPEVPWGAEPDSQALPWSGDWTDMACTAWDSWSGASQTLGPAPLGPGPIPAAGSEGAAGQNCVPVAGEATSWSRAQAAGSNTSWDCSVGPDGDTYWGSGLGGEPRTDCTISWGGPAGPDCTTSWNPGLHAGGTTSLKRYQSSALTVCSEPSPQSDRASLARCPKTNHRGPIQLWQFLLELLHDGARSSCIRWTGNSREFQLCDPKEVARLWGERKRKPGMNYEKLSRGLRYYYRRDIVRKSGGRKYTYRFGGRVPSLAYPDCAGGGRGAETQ
# Procedure, shortened: as §1
# [17] = molecular target: T11, ELF3 (Homo sapiens, UniProt P78545 1-371); conditions: protein: recombinant; tags: N-terminal GST; dsDNA, one strand shown
# T11 sequence: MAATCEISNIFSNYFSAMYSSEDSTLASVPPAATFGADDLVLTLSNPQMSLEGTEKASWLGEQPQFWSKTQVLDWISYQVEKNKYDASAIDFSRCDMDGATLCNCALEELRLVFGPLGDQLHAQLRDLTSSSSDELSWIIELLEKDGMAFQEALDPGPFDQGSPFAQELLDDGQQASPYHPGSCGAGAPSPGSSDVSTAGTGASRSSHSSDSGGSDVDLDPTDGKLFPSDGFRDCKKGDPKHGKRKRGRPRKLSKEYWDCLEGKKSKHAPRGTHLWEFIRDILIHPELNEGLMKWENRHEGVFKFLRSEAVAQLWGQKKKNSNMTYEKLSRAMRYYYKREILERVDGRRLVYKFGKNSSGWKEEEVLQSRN
# Procedure, shortened: as §1
# [18] = molecular target: CRX (Homo sapiens, UniProt O43186 1-299); conditions: protein: recombinant; tags: N-terminal GST; dsDNA, one strand shown
# Procedure, shortened: as §1
# [19] = molecular target: ETV1 (Homo sapiens, UniProt P50549 1-477); conditions: protein: recombinant; tags: N-terminal GST; dsDNA, one strand shown
# Procedure, shortened: as §1
# Chain of ETV5 (P41161 whole entry): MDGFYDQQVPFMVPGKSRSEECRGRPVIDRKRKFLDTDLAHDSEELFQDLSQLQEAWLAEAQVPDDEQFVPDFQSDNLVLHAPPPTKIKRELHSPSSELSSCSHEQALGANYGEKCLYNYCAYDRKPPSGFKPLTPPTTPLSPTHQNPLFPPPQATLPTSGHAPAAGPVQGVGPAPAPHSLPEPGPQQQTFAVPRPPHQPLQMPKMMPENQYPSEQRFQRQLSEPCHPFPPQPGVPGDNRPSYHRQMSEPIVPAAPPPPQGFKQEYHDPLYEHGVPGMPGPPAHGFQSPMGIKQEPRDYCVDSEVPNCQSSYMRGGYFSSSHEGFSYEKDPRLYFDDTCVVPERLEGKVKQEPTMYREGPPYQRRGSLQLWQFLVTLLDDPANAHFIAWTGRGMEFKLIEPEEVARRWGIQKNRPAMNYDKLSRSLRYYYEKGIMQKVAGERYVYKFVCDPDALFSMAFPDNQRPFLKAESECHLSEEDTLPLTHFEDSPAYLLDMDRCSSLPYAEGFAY
# Chain of SPIB (Q01892 whole entry): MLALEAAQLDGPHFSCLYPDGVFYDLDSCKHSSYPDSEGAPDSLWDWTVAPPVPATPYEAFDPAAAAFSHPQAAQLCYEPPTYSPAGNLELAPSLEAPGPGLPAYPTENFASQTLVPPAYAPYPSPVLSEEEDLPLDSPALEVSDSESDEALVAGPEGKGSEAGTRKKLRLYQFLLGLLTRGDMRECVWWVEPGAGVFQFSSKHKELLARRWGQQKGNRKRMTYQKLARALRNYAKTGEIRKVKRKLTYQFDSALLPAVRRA
# Chain of HSF1 (Q00613 whole entry): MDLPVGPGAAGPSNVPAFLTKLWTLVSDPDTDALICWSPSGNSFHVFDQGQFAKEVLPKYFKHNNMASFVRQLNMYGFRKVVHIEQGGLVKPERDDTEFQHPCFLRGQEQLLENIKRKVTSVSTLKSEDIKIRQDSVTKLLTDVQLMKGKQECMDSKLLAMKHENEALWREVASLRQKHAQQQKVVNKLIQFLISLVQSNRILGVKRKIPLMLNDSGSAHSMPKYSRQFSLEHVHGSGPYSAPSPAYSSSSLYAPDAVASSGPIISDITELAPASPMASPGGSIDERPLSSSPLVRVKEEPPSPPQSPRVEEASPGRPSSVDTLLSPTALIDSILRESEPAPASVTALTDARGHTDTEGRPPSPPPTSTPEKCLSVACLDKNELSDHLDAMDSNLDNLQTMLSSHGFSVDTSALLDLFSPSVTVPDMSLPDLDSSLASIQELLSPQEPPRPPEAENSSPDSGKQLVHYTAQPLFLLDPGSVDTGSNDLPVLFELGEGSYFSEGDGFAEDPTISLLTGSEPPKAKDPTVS
# Chain of ETV1 (P50549 whole entry): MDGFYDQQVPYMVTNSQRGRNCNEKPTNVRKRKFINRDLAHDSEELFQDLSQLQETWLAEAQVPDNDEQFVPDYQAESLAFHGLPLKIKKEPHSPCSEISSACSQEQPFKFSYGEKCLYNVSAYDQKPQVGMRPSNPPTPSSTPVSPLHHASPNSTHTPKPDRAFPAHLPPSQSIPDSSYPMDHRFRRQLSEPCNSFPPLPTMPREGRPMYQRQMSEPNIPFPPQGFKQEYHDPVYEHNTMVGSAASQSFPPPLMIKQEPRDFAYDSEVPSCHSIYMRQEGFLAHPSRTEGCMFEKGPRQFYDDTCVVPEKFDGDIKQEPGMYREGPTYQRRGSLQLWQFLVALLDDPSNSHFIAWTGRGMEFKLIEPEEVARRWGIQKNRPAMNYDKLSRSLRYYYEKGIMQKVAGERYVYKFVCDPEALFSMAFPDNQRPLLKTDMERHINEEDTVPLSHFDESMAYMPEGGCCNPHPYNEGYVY
# Chain of ELF1 (P32519 whole entry): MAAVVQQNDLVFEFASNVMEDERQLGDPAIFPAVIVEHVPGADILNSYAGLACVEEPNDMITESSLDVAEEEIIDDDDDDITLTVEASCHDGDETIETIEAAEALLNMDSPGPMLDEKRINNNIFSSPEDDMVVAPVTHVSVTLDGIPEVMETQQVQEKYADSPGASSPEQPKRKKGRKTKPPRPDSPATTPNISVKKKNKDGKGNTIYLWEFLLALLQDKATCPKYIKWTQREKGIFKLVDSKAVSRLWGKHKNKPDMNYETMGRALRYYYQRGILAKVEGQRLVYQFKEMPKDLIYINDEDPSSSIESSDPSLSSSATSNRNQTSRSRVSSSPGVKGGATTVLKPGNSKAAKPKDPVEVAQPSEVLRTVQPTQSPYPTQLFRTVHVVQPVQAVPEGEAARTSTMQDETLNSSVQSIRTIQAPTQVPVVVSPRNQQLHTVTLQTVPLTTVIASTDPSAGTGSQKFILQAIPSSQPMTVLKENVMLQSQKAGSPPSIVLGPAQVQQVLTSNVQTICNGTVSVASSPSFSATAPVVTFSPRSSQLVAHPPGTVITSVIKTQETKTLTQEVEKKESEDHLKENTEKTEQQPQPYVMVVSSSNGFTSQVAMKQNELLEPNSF
# Chain of ELF4 (Q99607 whole entry): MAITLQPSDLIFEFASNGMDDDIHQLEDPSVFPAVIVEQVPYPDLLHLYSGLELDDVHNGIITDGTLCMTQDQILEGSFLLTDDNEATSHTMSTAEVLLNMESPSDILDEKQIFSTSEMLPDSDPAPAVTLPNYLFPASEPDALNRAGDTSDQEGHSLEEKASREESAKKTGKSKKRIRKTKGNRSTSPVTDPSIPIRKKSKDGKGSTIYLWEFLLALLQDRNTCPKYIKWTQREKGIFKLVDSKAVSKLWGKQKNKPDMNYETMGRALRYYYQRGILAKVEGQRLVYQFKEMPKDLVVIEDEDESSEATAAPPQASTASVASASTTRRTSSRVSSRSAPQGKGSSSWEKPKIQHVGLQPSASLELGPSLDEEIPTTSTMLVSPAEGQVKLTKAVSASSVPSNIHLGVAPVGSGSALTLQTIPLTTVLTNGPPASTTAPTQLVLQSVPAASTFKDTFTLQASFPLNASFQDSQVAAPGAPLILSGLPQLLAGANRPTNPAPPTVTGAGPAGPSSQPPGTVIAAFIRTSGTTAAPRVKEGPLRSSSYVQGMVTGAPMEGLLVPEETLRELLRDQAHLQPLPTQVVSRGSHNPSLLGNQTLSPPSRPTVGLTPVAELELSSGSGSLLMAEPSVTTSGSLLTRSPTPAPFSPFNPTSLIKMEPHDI
# Chain of CRX (O43186 whole entry): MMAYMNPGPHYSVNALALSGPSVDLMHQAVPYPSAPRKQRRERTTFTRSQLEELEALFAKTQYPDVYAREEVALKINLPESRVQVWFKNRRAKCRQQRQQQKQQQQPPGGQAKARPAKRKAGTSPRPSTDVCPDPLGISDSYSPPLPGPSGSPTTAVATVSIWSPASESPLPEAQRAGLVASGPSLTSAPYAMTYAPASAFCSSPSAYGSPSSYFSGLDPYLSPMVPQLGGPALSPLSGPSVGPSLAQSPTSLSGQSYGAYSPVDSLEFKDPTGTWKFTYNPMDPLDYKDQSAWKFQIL
sequence,measurement,setting,value
AACTCG,binding signal,[1],"1.41 fold enrichment (6-mer frequency, TF over GST control)"
same,binding signal,[2],"1.33 fold enrichment (6-mer frequency, TF over GST control)"
same,binding signal,[3],"1.4 fold enrichment (6-mer frequency, TF over GST control)"
same,binding signal,[4],"1.32 fold enrichment (6-mer frequency, TF over GST control)"
same,binding signal,[5],"1.39 fold enrichment (6-mer frequency, TF over GST control)"
same,binding signal,[6],"1.28 fold enrichment (6-mer frequency, TF over GST control)"
same,binding signal,[7],"1.4 fold enrichment (6-mer frequency, TF over GST control)"
same,binding signal,[8],"1.37 fold enrichment (6-mer frequency, TF over GST control)"
same,binding signal,[9],"1.24 fold enrichment (6-mer frequency, TF over GST control)"
same,binding signal,[10],"1.32 fold enrichment (6-mer frequency, TF over GST control)"
same,binding signal,[11],"1.29 fold enrichment (6-mer frequency, TF over GST control)"
same,binding signal,[12],"1.4 fold enrichment (6-mer frequency, TF over GST control)"
same,binding signal,[13],"1.58 fold enrichment (6-mer frequency, TF over GST control)"
same,binding signal,[14],"1.37 fold enrichment (6-mer frequency, TF over GST control)"
same,binding signal,[15],"1.29 fold enrichment (6-mer frequency, TF over GST control)"
same,binding signal,[16],"1.37 fold enrichment (6-mer frequency, TF over GST control)"
same,binding signal,[17],"1.29 fold enrichment (6-mer frequency, TF over GST control)"
same,binding signal,[18],"1.3 fold enrichment (6-mer frequency, TF over GST control)"
same,binding signal,[19],"1.3 fold enrichment (6-mer frequency, TF over GST control)"

# — PMC7862700, “An all-to-all approach to the identification of sequence-specific readers for epigenetic DNA modifications on cytosine”
